In all, about 1,900 compounds went through this assay and about 15 (0.8%) were called active. For the sample, actives were picked, then their nearest neighbours and some compounds at random. Values without a mark were called inactive.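 Rule for the calls: active = every replicate shows at least 50% inhibition; inconclusive = mean inhibition at least 50% but some replicate below; inactive = the rest.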
Target: DNA repair protein RAD52 homolog (Homo sapiens) (UniProt P43351)
Assay: RAD52 ssDNA annealing inhibitors, primary screen, biochemical, FRET, single point (AID 651660);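 note: 0% = median of neutral control wells and 100% = median of positive control wells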
Conditions: Recombinant RAD52 ssDNA annealing, FRET fluorescence, 30 min; at 18.7 µM; stronger effect = higher value

Sequence of DNA repair protein RAD52 homolog (Homo sapiens) (P43351 whole entry, looked up): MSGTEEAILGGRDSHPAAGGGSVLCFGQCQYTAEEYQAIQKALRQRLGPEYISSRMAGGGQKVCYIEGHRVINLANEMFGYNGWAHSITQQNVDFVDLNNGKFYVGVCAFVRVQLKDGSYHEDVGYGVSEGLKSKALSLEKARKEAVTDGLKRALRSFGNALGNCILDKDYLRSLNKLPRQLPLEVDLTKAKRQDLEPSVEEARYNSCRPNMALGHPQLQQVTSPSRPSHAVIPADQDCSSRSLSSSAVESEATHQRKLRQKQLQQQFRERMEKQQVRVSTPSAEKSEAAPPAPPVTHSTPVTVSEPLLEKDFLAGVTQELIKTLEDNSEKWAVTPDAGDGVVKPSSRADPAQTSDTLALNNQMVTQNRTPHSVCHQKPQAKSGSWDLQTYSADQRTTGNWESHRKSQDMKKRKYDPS

SMILES | inhibition
CC(=O)N1CC2(C)CN(C(C)=O)CC(C)(C1)C2 | -4.54%
O=C(CS(=O)(=O)c1ccccc1)c1ccc2c(c1)OCCO2 | -0.895%
Cc1ccc(C2CC(=O)C(C=NCCN3CCN(CC(=O)Nc4cc(C)cc(C)c4)CC3)=C(O)C2)cc1 (stereo not drawn) | -3.07%
COc1ccc(NC(=O)CC(c2ccccc2)c2ccco2)cc1 (stereo not drawn) | -8.33%
COc1cc2[nH]c3c(=O)n(CCN4CCOCC4)cnc3c2cc1OC | 1.23%
COc1cc(CO)ccc1OCc1nnnn1-c1ccc(C)cc1 | 5.41%
N/C(=N\OC(=O)c1ccc(Br)o1)c1ccccn1 | -4.88%
CCc1nc2ccccc2c(NC(=O)CN2CC(C)CC(C)C2)c1C (stereo not drawn) | -5.82%
CCC(=O)Oc1ccc(/C(CC)=C(\CC)c2ccc(OC(=O)CC)cc2)cc1 | -4.46%
CC12CN3CC(C)(CN(C1)C3c1ccc(Br)cc1O)C2 (stereo not drawn) | -9.4%
CN(C)CCOc1ccccc1Cc1ccccc1 | 1.84%
CC(=O)SC1CC2=CC(=O)CCC2(C)C2CCC3(C)C(CCC34CCC(=O)O4)C12 (stereo not drawn) | -15.3%
CCOC(=O)c1c(O)c2c([nH]c1=O)CCCC2 | 2.81%
Cc1nc(-c2coc3c(CN(C)C)c(O)ccc3c2=O)cs1 | 5.53%
CSc1ccc2c(c1)N(CCC1CCCCN1C)c1ccccc1S2 (stereo not drawn) | 61.6% (active)
COCCNC(=O)CSc1ccc(Cl)cc1 | -17.2%
OCCN(CCO)c1ccc2ccccc2c1 | -0.71%
COc1ccc(CN(CCC(c2ccccc2)c2ccc(OC(C)C)cc2)C(=O)CCl)cc1OC (stereo not drawn) | 28.8%
Cc1ccc2c(c1)c1c3n2CCCN(Cc2ccccc2)C3CCC1 (stereo not drawn) | 3.99%
CCOc1cc2oc(=O)c3c(c2cc1Cl)CCC3 | -1.74%
COc1ccc(-c2noc(-c3ccccc3-c3ccccc3)n2)cc1 | 2.09%
CC(C)OC(=O)C1C2C=CC3(CN(CC4CCCO4)C(=O)C13)O2 (stereo not drawn) | -7.36%
COCCCNc1nc2c([nH]1)c(=O)[nH]c(=O)n2C | -1.14%
O=C(CCCn1c(=O)oc2ccccc21)N1CCN(c2ccc(F)cc2)CC1 | -3.01%

SMILES | inhibition
Cc1ccc2c(ccc(=S)n2C)c1 | -5.88%
Cc1oc2cc(O)cc(O)c2c(=O)c1-c1ccc2c(c1)OCCCO2 | 3.6%
CSc1cccc(NC(=O)/C=C/c2ccccc2)c1 | 5.27%
S=C(NCCOCCOCCNC(=S)Nc1ccccc1)Nc1ccccc1 | 4.23%
COc1ccccc1OS(=O)(=O)c1ccc(NC(C)=O)cc1 | 3.22%
CCOC(=O)c1oc2cc(O)cc(C)c2c(=O)c1-c1cscn1 | 5.2%
O=[N+]([O-])c1ccc2cn[nH]c2c1 | -3.19%
COc1cccc(N2C(=O)CC(c3c[nH]c4ccccc34)C2=O)c1 (stereo not drawn) | -22.5%
CCOc1ccc(C(=O)NCC2(c3ccccc3)CCOCC2)cc1 | -5.73%
CC1CCN(CCOCCOc2ccccc2Br)CC1 | -6.71%
OCCN1CCN(CCCN2c3ccccc3Sc3ccc(C(F)(F)F)cc32)CC1 | 65.2% (active)
COc1cc(COc2ccc3c(C)c(Cc4ccccc4)c(=O)oc3c2)cc(OC)c1OC | -0.647%
CN(C)C(=O)CCCCCCCCC(=O)N(C)C | -13.3%
O=C(CS(=O)(=O)Cc1ccccc1)NCc1ccc2c(c1)OCO2 | 1.08%
CC(=O)C1=C(O)C(=O)N(Cc2cccnc2)C1c1ccc(C(C)C)cc1 (stereo not drawn) | 0.222%
NC(N)=N/N=C/c1cccc(Cl)c1Cl | 18.4%
Cc1ccc2nc(N=C(N)N)nc(C)c2c1 | 66.7% (active)
CC(C)CCn1c(N2CCc3ccccc3C2)nc2c1c(=O)[nH]c(=O)n2C | -3.91%
CC1(C)CC(NCc2ccccc2)CCO1 (stereo not drawn) | -6.22%
CCc1cc(/C(Cc2ccccn2)=N\O)c(O)cc1O | -33.7%
O=C(CCC(=O)NCCO)NCCO | 4.45%
O=C(O)c1ccccc1Nc1cccc(C(F)(F)F)c1 | -6.2%
COC1(C)CC2C(CC1OC(=O)c1cc([N+](=O)[O-])cc([N+](=O)[O-])c1)C2(C)C (stereo not drawn) | 2.54%
O=C(c1ccc(-c2ccccc2)c(F)c1)C1CCCN(C(=O)c2cncs2)C1 (stereo not drawn) | -5.72%

Reference: PubChem BioAssay AID651660 (Broad Institute, 2012)
